# In the supplement of paper PMC7858590:
# Where “and” joins values, the source holds several entries; their conditions need not be identical. Identical values can stand only once. ± gives the standard deviation of the averaged measurements. In all, about 3,800 compounds were measured (“cell shape (eccentricity) Z-score vs DMSO control”: median about 1.1, lowest 2% from about -4.7 on). The list comes from a sample in which the lowest values are over-represented; it also holds similar structures and randomly drawn compounds.
# Tested on: human monocyte-derived macrophages (M0)
# Assay: cell shape (eccentricity) Z-score vs DMSO control; higher = more elongated, M2-like morphology
# Details: 20 µM; 24 h; macrophage state: M0 (M-CSF)
# Protocol: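 Primary human monocyte-derived macrophages (M-CSF differentiated, pooled from 4 donors, 5000 cells/well in 384-well plates) were treated with each compound at 20 uM for 24 h, then fixed and stained with phalloidin/DAPI and imaged on an Opera Phenix (6 fields, about 1000 cells/well). Cell eccentricity was measured with CellProfiler, and a Z-score (t-test) was computed against 4 DMSO control wells in the same row. Negative values mean round (M1-like) cells and positive values mean elongated (M2-like) cells; the paper's hit cutoffs are Z <= -4 (M1) and Z >= 6 (M2). Scale: negative = round, M1-like.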
row,Compound,cell shape (Z-score)
1,CC(=O)OCC(=O)[C@@]1(O)CCC2C3C[C@H](C)C4=CC(=O)C=CC4(C)C3[C@@H](O)CC21C (some centres undefined),-2.52
2,CCC(C)n1ncn(-c2ccc(N3CCN(c4ccc(OC[C@H]5CO[C@](Cn6cncn6)(c6ccc(Cl)cc6Cl)O5)cc4)CC3)cc2)c1=O (some centres undefined),0.541
3,C[C@@H]1O[C@@H](O[C@@H]2[C@@H](O)[C@H](O[C@@H]3[C@@H](O)[C@@H](O)[C@H](O[C@H]4[C@H](OC(=O)[C@]56CCC(C)(C)C[C@H]5C5=CCC7[C@@]8(C)C[C@H](O)[C@H](O[C@@H]9O[C@H](C(=O)O)[C@@H](O)[C@H](O)[C@H]9O)[C@@](C)(CO)C8[C@H](O)C[C@@]7(C)[C@]5(C)C[C@H]6O)O[C@@H](CO)[C@@H]4O)O[C@H]3C)OC[C@H]2O)[C@H](O)[C@H](O)[C@H]1O (some centres undefined),-6.05
4,COCCCCC(=NOCCN)c1ccc(C(F)(F)F)cc1,-14.7
5,CC1(C)O[C@@H]2CC3C4CCC5=CC(=O)C=C[C@]5(C)[C@@]4(F)[C@@H](O)C[C@]3(C)[C@]2(C(=O)CO)O1 (some centres undefined),-2.57
6,CCCCc1ccc2[nH]c(NC(=O)OC)nc2c1,-5.71 and -2.34
7,COc1ccc(/C=C/C(=O)c2ccc(O)cc2O)cc1,-5.34
8,CC1(C)C(=O)C=C[C@@]2(C)C1CC(=O)[C@]1(C)C2CC[C@@]2(C)[C@H](c3ccoc3)OC(=O)[C@H]3O[C@]321 (some centres undefined),-1.42
9,CCC(C)C(=O)O[C@H]1C[C@H](O)C=C2C=C[C@H](C)[C@H](CC[C@@H](O)C[C@@H](O)CC(=O)O)C21 (some centres undefined),-0.754
10,OCC(O)CN1CCN(c2ccccc2)CC1 (centres undefined),2.29
11,CC(=O)O[C@@H]1CC2C(C)(C)[C@H](O)CC[C@]2(C)C2CC[C@@]3(C)[C@H](c4ccoc4)OC(=O)C4OC43[C@@]21C (some centres undefined),2.33
12,CC1(C)CC[C@]2(C(=O)O)CC[C@]3(C)C(=CCC4[C@@]5(C)CC[C@H](O[C@@H]6OC[C@H](O)[C@H](O)[C@H]6O)[C@@](C)(CO)C5CC[C@]43C)C2C1 (some centres undefined),-2.37
13,O=C(CCCN1CCC(O)(c2ccc(Cl)cc2)CC1)c1ccc(F)cc1,-2.24
14,O=C(O)c1cc2cc(OCc3ccccc3)ccc2[nH]1,1.63
15,CC(=O)O[C@H]1CC[C@@]2(C)C(C[C@@H](OC(C)=O)[C@]3(C)C2CC[C@@]2(C)[C@H](c4ccoc4)OC(=O)[C@H]4O[C@]423)C1(C)C (some centres undefined),-2.07
16,C[C@@H]1O[C@@H](O[C@H]2[C@H](OC(=O)[C@]34CCC(C)(C)C[C@H]3C3=CCC5[C@@]6(C)C[C@H](O)[C@H](O[C@@H]7O[C@H](CO)[C@@H](O)[C@H](O)[C@H]7O)[C@@](C)(CO)C6[C@H](O)C[C@@]5(C)[C@]3(C)CC4)OC[C@H](O)[C@@H]2O)[C@H](O)[C@H](O)[C@H]1O[C@@H]1OC[C@@H](O)[C@H](O[C@@H]2OC[C@](O)(CO)[C@H]2O)[C@H]1O (some centres undefined),-6.49
17,CC1OC(OC2C(O)C(CO)OC(O[C@H]3CC[C@@]4(C)C(CC[C@]5(C)C4CC=C4C6CC(C)(C)CC[C@]6(C(=O)OC6OCC(OC7OCC(O)C(O)C7O)C(O)C6O)CC[C@]45C)C3(C)C)C2O)C(O)C(OC2OCC(O)(CO)C2O)C1O (some centres undefined),-0.504
18,O=C1c2ccccc2-c2nc3nonc3nc21,-6.25
19,CC(CN(C)C)CN1c2ccccc2Sc2ccccc21 (centres undefined),-1.29
20,CC(C)CC1NC(=O)C2CCCN2C1=O (centres undefined),2.84

row,Compound,cell shape (Z-score)
1,CC(=O)OCC(=O)[C@H]1CCC2C3CC=C4C[C@@H](O)CC[C@]4(C)C3CC[C@@]21C (some centres undefined),3.17
2,Cc1ccccc1NC(=N)Nc1ccccc1C,2.28
3,C=C1C(=O)O[C@@H]2C[C@H](C)C3C[C@H](O)[C@H](O)[C@@]3(C)C[C@H]12 (some centres undefined),-2.78 ± 0.67
4,C=C1CCC2C(CC2(C)C)C(=O)CCC1O (centres undefined),-1.93
5,CC(C)=CCC1Cc2c(cc(O)c(C(=O)C(C)C)c2O)OC1(C)C (centres undefined),3.41
6,CC1(C)CC[C@@]2(C(=O)O[C@@H]3O[C@H](CO)[C@@H](O)[C@H](O)[C@H]3O)C(C1)C1=CCC3[C@@]4(C)CC[C@@H](O[C@@H]5O[C@H](C(=O)O)[C@@H](O[C@@H]6OC[C@@H](O)[C@H](O)[C@H]6O)[C@H](O)[C@H]5O)C(C)(C)C4CC[C@@]3(C)[C@]1(C)C[C@H]2O (some centres undefined),1.81
7,COc1cc(C(=O)N2CCC(N3CCN(C)CC3)CC2)ccc1Nc1ncc2c(n1)N(C)c1ccccc1C(=O)N2C,8.88
8,C[C@@H]1O[C@@H](O[C@H]2[C@H](OC(=O)[C@]34CCC(C)(C)C[C@H]3C3=CCC5[C@@]6(C)C[C@H](O)[C@H](O[C@@H]7O[C@H](C(=O)O)[C@@H](O)[C@H](O)[C@H]7O)[C@@](C)(CO)C6[C@H](O)C[C@@]5(C)[C@]3(C)C[C@H]4O)O[C@@H](CO)[C@@H]2O)[C@H](O)[C@H](O)[C@H]1O[C@@H]1OC[C@@H](O)[C@H](O[C@H]2OC[C@](O)(CO)[C@H]2O)[C@H]1O (some centres undefined),-10.1
9,CC(O)CCCc1cc(O)cc(O[C@@H]2O[C@H](CO)[C@@H](O)[C@H](O)[C@H]2O)c1 (some centres undefined),0.302
10,COc1ccc(C(=O)/C=C/c2ccccc2)cc1,3.14
11,COC1=C(N)C(=O)c2nc(-c3nc(C(=O)O)c(C)c(-c4ccc(OC)c(OC)c4O)c3N)ccc2C1=O,0.0737
12,COc1cc(O)c(C(=O)c2c(O)cc(C)cc2O)c(C(=O)O)c1,1.14 ± 0.29
13,CNc1cc(NS(=O)(=O)c2ccc(N)cc2)nc(NC)n1,3.31
14,CCn1cc(C(=O)O)c(=O)c2cc(F)c(N3CCNCC3)nc21,-1.1
15,COc1ccc(S(=O)(=O)N(C(C)=O)c2ccccc2/C=C/c2cc[n+]([O-])cc2)cc1,-4.1
16,CC(C)(C)CC(C)(C)c1ccc(OCCOCC[N+](C)(C)Cc2ccccc2)cc1,-0.216
17,COc1ccc2nc(NC(=O)Nc3ccccc3)sc2c1,2.21
18,CC1(C)C2CC[C@]3(C)C(C(=O)C=C4[C@H]5C[C@@](C)(C(=O)O)CC[C@]5(C)CC[C@]43C)[C@@]2(C)CC[C@@H]1O (some centres undefined),0.344
19,Cc1cc(NS(=O)(=O)c2ccc(N)cc2)no1,-8.11
20,COc1cc2c(cc1-c1coc3c4c(ccc3c1=O)OC(C)(C)C=C4)OCO2,-5.49

row,Compound,cell shape (Z-score)
1,COc1ccc(/C=C/C(=O)c2cc(O)ccc2O)cc1,2.34
2,C[C@@H]1O[C@@H](O[C@@H]2[C@@H](O)[C@H](O[C@@H]3[C@@H](O)[C@@H](O)[C@H](O[C@H]4[C@H](OC(=O)[C@]56CCC(C)(C)C[C@H]5C5=CCC7[C@@]8(C)C[C@H](O)[C@H](O[C@@H]9O[C@H](C(=O)O)[C@@H](O)[C@H](O)[C@H]9O)[C@@](C)(CO)C8[C@H](O)C[C@@]7(C)[C@]5(C)C[C@H]6O)OC[C@H](O)[C@@H]4O)O[C@H]3C)OC[C@H]2O)[C@H](O)[C@H](O)[C@H]1O (some centres undefined),0.295
3,COc1cc(C)c2c(=O)cc(-c3ccccc3)oc2c1,1.41
4,Cc1c(OCC(F)(F)F)ccnc1CS(=O)c1nc2ccccc2[nH]1 (centres undefined),3.11
5,O=C1NN(C(=O)Nc2ccc(Br)cc2)[C@@H](c2ccccc2)[C@@H]1c1ccccc1,1.43
6,O=C(Nc1ccccc1)c1cc([N+](=O)[O-])ccc1Cl,-1.03
7,CO[C@@]12[C@H](COC(N)=O)C3=C(C(=O)C(C)=C(N)C3=O)N1C[C@@H]1N[C@@H]12,-1.43 ± 4
8,COc1cc(C(C)/C=C(/C)CC(=O)O)oc(=O)c1C (centres undefined),0.462 ± 0.48
9,C[C@@H](C1=C(CCN(C)C)Cc2ccccc21)c1ccccn1,1.35
10,COc1cc2c(c(O)c1OC)C(=O)CC(c1ccc(O)cc1)O2 (centres undefined),0.892
11,COc1ccc2c(c1OC)OC[C@@H](c1ccc(OC)c(OC)c1OC)C2,2.19
12,CC(=O)OCC(Cc1ccccc1)NC(=O)C(Cc1ccccc1)NC(=O)c1ccccc1 (centres undefined),0.368
13,Cc1cc2cc3c(C)cc(=O)oc3c(C)c2o1,-4.76
14,O=C(O)CCCN1C(=O)c2cccc3cccc(c23)C1=O,1.83
15,CC(=O)OC1C(=O)C2(C)C(O)CC3OCC3(OC(C)=O)C2C(OC(=O)c2ccccc2)C2(O)CC(OC(=O)C(O)C(NC(=O)c3ccccc3)c3ccccc3)C(C)=C1C2(C)C (centres undefined),-3.69
16,CC1CC(=O)C2C(O)(C1)CC(O)C13OC21C(=O)c1cccc(O)c1C3O (centres undefined),3.39 ± 2.6
17,COC1CC(O[C@H]2CC[C@]3(C)C4CC[C@@]5(C)C(=O)[C@]4(CC[C@@H]3C2)CC[C@@H]5C2=CC(=O)OC2)OC(C)C1OC1OC(COC2OC(CO)C(O)C(O)C2O)C(O)C(O)C1O (some centres undefined),0.241
18,CCC(=O)OCC1=CCCC2C1(C)CCC(C)C2(C)CCC(C)CC(=O)O (centres undefined),0.255
19,Nc1ccccc1NC(=O)c1ccc(CNC(=O)OCc2cccnc2)cc1,-10.6 ± 0.74
